Hits are enriched below; roughly 4.6% of the tested compounds scored in any of these assays.
TRHR agonist-1 – TRH receptor (human) agonism | P34981 | TRHR cells, calcium flux fluo-8, FDSS agonist mode | activation, % at 2 µM | actives 0.18% (n = 360,000) | AID 493084
Target sequence (P34981 whole entry, looked up): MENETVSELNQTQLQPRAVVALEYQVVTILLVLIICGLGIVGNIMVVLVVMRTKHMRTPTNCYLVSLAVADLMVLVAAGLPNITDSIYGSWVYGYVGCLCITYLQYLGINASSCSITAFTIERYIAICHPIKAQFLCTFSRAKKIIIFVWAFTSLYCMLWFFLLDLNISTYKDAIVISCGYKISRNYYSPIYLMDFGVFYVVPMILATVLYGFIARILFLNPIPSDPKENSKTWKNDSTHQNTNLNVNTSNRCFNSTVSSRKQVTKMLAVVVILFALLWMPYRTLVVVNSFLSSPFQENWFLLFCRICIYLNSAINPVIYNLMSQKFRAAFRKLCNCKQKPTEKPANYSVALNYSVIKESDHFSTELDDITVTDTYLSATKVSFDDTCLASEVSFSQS
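TRHR-expressing cells, plated overnight in medium with 10% serum, were loaded with fluo-8 calcium dye at room temperature. After a 10 s baseline, library compound was pin-added and calcium release was recorded kinetically (ex 480/em 530) as agonist response.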
D1 potentiator – human D1 dopamine receptor positive modulation. actives 0.036% (n = 360,000). HEK293 TREx D1 cells, calcium flux, dopamine EC20 potentiation. potentiation, % at 10 µM. AID 504651. P21728; in the data active = potentiation above about 30%
TRHR enhancer-1 – allosteric enhancers of human TRH receptor | P34981 | enhancement, % at 2 µM | TRHR cells, fluo-8 calcium fluorescence, EC20 TRH enhancement | actives 0.66% (n = 360,000); in the data active = enhancement above about 30%
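Enhancer read-out: after compound pinning and an initial kinetic agonist-mode read, an EC20 of TRH (10 nM final) was injected and fluo-8 calcium signal (Ex 480/Em 530) followed at 1 s/cycle for 100 cycles in TRHR-expressing cells.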
D1 antagonist – blocks dopamine activation of the human D1 receptor; HEK293 TREx D1 cells, calcium flux, dopamine EC80; stronger effect = lower value; P21728; activity change, negative = inhibition, % at 10 µM; AID 504652; actives 3.2% (n = 360,000); in the data active = activity change below about -30%
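Tetracycline-induced HEK293 Trex D1 cells, force-coupled to calcium, dye-loaded; compounds added and read 180 s, then EC80 dopamine added and calcium flux tracked kinetically another 180 s.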
D1 agonist – human D1 receptor agonism; HEK293 T-REx D1 cells, calcium flux, agonist mode; AID 504660; actives 1% (n = 360,000); activation, % at 2 µM
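Inducible HEK293 T-REx D1 cells, force-coupled to calcium signalling, were plated at 4000 cells/well with tetracycline and held overnight at 30 C. After no-wash calcium dye loading, compound-evoked calcium rise over 180 s flagged agonists.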
TRHR enhancer-2 – confirmation of human TRH receptor allosteric enhancers; activity change, negative = inhibition, % at 46.1 µM; shares compounds with TRHR enhancer-1; TRH receptor cell assay, enhancer confirmation qHTS; AID 493076; 970 tested, under 10 active; active = well fitted curve in the direction sought with a large enough effect; inconclusive = small, poorly fitted or top-dose-only effect, or another doubt; inactive = no such curve, though single readings can be large; an effect the other way counts as inactive or inconclusive;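 note: compound effect scored on response to added TRH at EC20 of 10 nM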
TRHR agonist-2 – human TRH receptor agonism confirmation. shares compounds with TRHR enhancer-1. TRHR-expressing cells, agonist activation read-out. Potency, µM (doses to about 46.1 µM), most hits filed as activators. actives 8% (n = 970). AID 493078; active = well fitted curve in the direction sought with a large enough effect; inconclusive = small, poorly fitted or top-dose-only effect, or another doubt; inactive = no such curve, though single readings can be large; an effect the other way counts as inactive or inconclusive; note: nearly all actives have a fitted effect of over 75% in size
Of the large screens only hits and unclear results are named; the others gave an inactive call (follow-up assays come after a bar, where shown). Cut-off read from the data, not from the text of the source, unless noted: active = activation above about 30%; inactive = the rest.

COc1ccc(-n2nc(C(=O)Nc3cccc(C)n3)c3c4ccccc4n(C)c3c2=O)cc1Cl	none
O=C(NCCc1ccc(Cl)cc1)c1cc(=O)[nH]c2ccccc12	TRHR enhancer-1 43 | TRHR enhancer-2 inconclusive | TRHR agonist-2 inactive
CCCc1cc(=O)oc2c3c(ccc12)OCN(Cc1ccc(OC)cc1)C3	none
Cc1ccc(-c2nc(CS(=O)CC(=O)NC3CC3)c(C)o2)cc1 (stereo unspecified)	none
CCOC(=O)c1c(NC(=O)c2cc(=O)c3cc(C)cc(C)c3o2)sc(C)c1C	none
COc1ccc(S(=O)(=O)NCc2ccc3c(c2)CCN3C(C)=O)cc1OC	none
Cc1cc(OCCCCNC(C)C)cc(C(C)C)c1	TRHR enhancer-1 42 | TRHR enhancer-2 inactive | TRHR agonist-2 inactive
Cc1ccc(Cl)cc1N1CCN(S(=O)(=O)N2CCCCC2)CC1	TRHR enhancer-1 43 | TRHR enhancer-2 inactive | TRHR agonist-2 inactive
COC(=O)c1ccccc1NC(=O)Cn1c(=O)n(-c2ccc(C)cc2)c(=O)c2ccccc21	none
C=C(C)C1CC=C(C)/C(=N/Nc2ccccc2[N+](=O)[O-])C1 (stereo unspecified)	none
NC(=O)c1ccc[n+]([C@H]2O[C@@H](COP(=O)([O-])OP(=O)(O)OC[C@H]3O[C@@H](n4cnc5c(N)ncnc54)[C@H](O)[C@@H]3O)[C@H](O)[C@@H]2O)c1	D1 agonist 190 | TRHR enhancer-2 inactive | TRHR agonist-2 inconclusive
Cc1[nH]nc2c1C(c1cnn(C)c1)C(C#N)=C(N)O2 (stereo unspecified)	TRHR enhancer-1 55 | TRHR enhancer-2 inactive | TRHR agonist-2 inactive
COc1ccc(OC)c(C2C(C(=O)Nc3ccc(C)cc3)=C(C)Nc3nnnn32)c1 (stereo unspecified)	none
COC(=O)c1cccc(NC(=O)CN2CCc3ccccc3C2)c1	TRHR enhancer-1 71 | TRHR enhancer-2 inactive | TRHR agonist-2 inactive
CCCCN(CCCNc1ncnc2nc[nH]c12)c1ccccc1	none
O=C(O)CC1SC(=Nc2ccc(O)cc2)NC1=O (stereo unspecified)	D1 antagonist -31
CC1(c2ccc(Cl)cc2)NC(=O)N(CC(=O)NCCC2=CCCCC2)C1=O (stereo unspecified)	TRHR enhancer-1 81 | TRHR enhancer-2 inactive | TRHR agonist-2 inactive
CCOc1ccccc1C1N=C(N)Nc2nc3ccccc3n21 (stereo unspecified)	none
CCC(C)NC(=O)c1ccc(Cn2c(=O)c3cccn3c3cccnc32)cc1 (stereo unspecified)	none
Cc1c(C)c2cc3c(C)coc3cc2oc1=O	TRHR enhancer-1 41 | TRHR enhancer-2 inactive | TRHR agonist-2 inactive
O=C(CSc1ccccc1C(=O)O)NC1CCCCCCC1	none
O=C(NNC(=O)C1CCCC1)c1ccccc1F	TRHR enhancer-1 35
CCn1c(SCC(=O)c2[nH]c(C)c(C(C)=O)c2C)nnc1-c1ccccc1	D1 antagonist -35
Cc1ccc(-c2cn3c(n2)sc2cc(C(=O)NCCC4=CCCCC4)ccc23)c(C)c1	none
COc1cccc(/C=C2\SC(=S)N(C(C)C(=O)NC3C=CS(=O)(=O)C3)C2=O)c1 (stereo unspecified)	TRHR enhancer-1 50 | TRHR enhancer-2 inactive | TRHR agonist-2 inactive
O=C(NCC1CCN(Cc2cccc(Cl)c2)CC1)Nc1ccc(F)c(Cl)c1	none
C=CCn1c(=O)c2ccccc2n2c(SC(C)C(N)=O)nnc12 (stereo unspecified)	TRHR enhancer-1 45 | TRHR enhancer-2 inactive | TRHR agonist-2 inactive
O=C1C2CCCCN2C(=O)N1CCCCN1CCN(c2ccc(F)cc2)CC1 (stereo unspecified)	none
Cc1nn(C)cc1S(=O)(=O)Nc1ncccn1	TRHR enhancer-1 41 | TRHR enhancer-2 inactive | TRHR agonist-2 inactive

Bioassay records from PubChem.
